Compound activity as filed in PubChem.
An excerpt weighted towards active compounds, which were near 4% of everything screened.
C2C12 statin: protects C2C12 myotubes from simvastatin toxicity; ATP luminescence, 48 h; scaled: DMSO 0, geranylgeraniol control 100; rescue of ATP level, % at 7.49 µM; 330,000 tested, 0.78% active;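 active = mean ATP rescue above about 67%, or every replicate alone reaching that limit, limit read from the data, passing the limit was not always enough; inconclusive = no clear call, values can overlap the other calls; inactive = mean under the limit and some replicate under it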;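 also: myotubes were challenged with 10 µM simvastatin during compound exposure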
TRPM1 prom inh: inhibitors of MITF-driven TRPM1 promoter in melanoma cells. SK-MEL-5 TRPM1 promoter luciferase, 24 h. inhibition, % at 12.5 µM. 330,000 tested, 0.83% active. AID 488899;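 active = mean inhibition across replicates of 60% or more, whatever share of single replicates reaches that level; inconclusive = some that reach 60%, reason not given; inactive = mean inhibition across replicates below 60%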
Wnt bcat act: activators of Wnt/beta-catenin signaling; Wnt/beta-catenin reporter cell assay, activator, plate reader; activation, % at 9.35 µM; 300,000 tested, 1.2% active; in the data active = activation above about 30%, passing the limit was not always enough; inconclusive = no clear call, values can overlap the other calls;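 also: 0% = neutral control wells and 100% = positive control wells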
EBV LMP1 NFkB: Epstein-Barr LMP1 NF-kappaB reporter inhibition | LMP1-induced NF-kappaB luciferase reporter cells, luminescence | inhibition, % at 12.5 µM | 350,000 tested, 0.69% active; in the data active = inhibition above about 41%; inconclusive = no clear call, values can overlap the other calls;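 also: 0% = neutral control wells and 100% = reference inhibitor control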
esBAF inh: inhibitors of esBAF chromatin remodeling in mouse ES cells; AID 602393; reporter increase, % at 12.5 µM; Bmi1-luciferase knock-in reporter, 24 h; 100% = twice the neutral-well signal; 350,000 tested, 2% active; in the data active = activation above about 40%; inconclusive = no clear call, values can overlap the other calls;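 also: 0% = median of the plate's neutral control wells and 100% = double that signal; a rise in the Bmi1 reporter signal indicates esBAF inhibition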
MITF act: increases MITF-driven TRPM1 promoter luciferase signal; activation, % at 12.5 µM; SK-MEL-5 TRPM1-promoter luciferase, 24 h; % of positive control, neutral wells = 0; 300,000 tested, 0.75% active;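 active = mean activation of at least 80% with every replicate also reaching 80%; inconclusive = mean reaches 80% but some replicate falls short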;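 also: 0% = neutral control wells and 100% = parthenolide positive control wells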
Numbers without * were called inactive.

Screening CC(C)C[C@H]1CN=C(Nc2ccccc2)N1CCCCc1ccccc1 returned C2C12 statin 104.6*, TRPM1 prom inh -10.9, Wnt bcat act -6.5, EBV LMP1 NFkB -8.7, esBAF inh 0.7 and MITF act 18.1.
For CN(Cc1ccc(F)cc1)C(=O)CN1CCN(S(=O)(=O)c2ccc3c(c2)OCCCO3)CC1 the results were C2C12 statin -5.5, Wnt bcat act -3.1, EBV LMP1 NFkB 48.5* and esBAF inh 3.6.
Screening O=C(CN1C(=O)CCC1=O)Nc1nc(-c2ccc3ccccc3c2)cs1 returned TRPM1 prom inh -60.1, Wnt bcat act 43.9*, EBV LMP1 NFkB -7.8 and MITF act 66.7.
`Fc1ccc(-c2nc3nc4ccccc4nc3n2Cc2ccco2)cc1` gave C2C12 statin 1.6, TRPM1 prom inh -29.2, Wnt bcat act inconclusive, EBV LMP1 NFkB -12.9, esBAF inh 64.0* and MITF act 36.7.
O=C(OCC(=O)c1ccc(Br)s1)c1ccc(O)cc1 was read as C2C12 statin 6.7, TRPM1 prom inh -47.5, Wnt bcat act 42.8*, EBV LMP1 NFkB -5.0, esBAF inh 75.8* and MITF act 40.1.
COc1ccccc1C(=O)Nc1ccc2c(C)cc(=O)oc2c1 was read as C2C12 statin -19.3, TRPM1 prom inh -92.1, Wnt bcat act 48.1*, EBV LMP1 NFkB -14.7, esBAF inh 54.4* and MITF act 87.9*.
`Cc1nn(C(=O)c2ccc3c(c2)OCO3)c(N)c1-c1ccccc1` gave C2C12 statin 0.0, TRPM1 prom inh -81.3, Wnt bcat act 66.6*, EBV LMP1 NFkB 10.8, esBAF inh 15.0 and MITF act 75.5.
For O=C(Nc1ccc(-n2cnnn2)cc1)c1cn2ccccc2n1 the results were TRPM1 prom inh -65.0, Wnt bcat act 25.7, EBV LMP1 NFkB -21.0 and MITF act 59.9.
CCCC(=O)Nc1nc(-c2ccc3c(c2)OCCO3)cs1 was read as C2C12 statin 1.0, TRPM1 prom inh -92.7, Wnt bcat act 25.2, EBV LMP1 NFkB -45.7, esBAF inh 32.7 and MITF act 90.7*.
For COCCNC(=O)C1CCCN(S(=O)(=O)c2cccc3nsnc23)C1 (configuration not stated) the results were C2C12 statin -8.4, TRPM1 prom inh 7.0, Wnt bcat act -3.5, EBV LMP1 NFkB -0.3, esBAF inh -6.7 and MITF act -2.9.
`Cc1ccc(S(=O)(=O)N/N=C2/CC(c3ccccc3)Oc3ccccc32)cc1[N+](=O)[O-]` (configuration not stated) gave C2C12 statin -1.8, TRPM1 prom inh -13.9, EBV LMP1 NFkB -14.0 and esBAF inh 40.8*.
For CN1CCN(C(=O)C[C@H]2C[C@H]3c4cc(NC(=O)C5CCC5)ccc4O[C@H]3[C@@H](CO)O2)CC1 the results were C2C12 statin 2.6 and esBAF inh 2.8.
O=C(CSCC(=O)Nc1nc(-c2ccc3c(c2)OCO3)cs1)Nc1nccs1 was read as C2C12 statin 5.4, TRPM1 prom inh -10.6, Wnt bcat act 23.6, EBV LMP1 NFkB 85.3*, esBAF inh 44.5* and MITF act 11.7.
For CO[C@@H]1CN(C)C(=O)c2ccc(NC(=O)NC(C)C)cc2OC[C@H](C)N(C(=O)CN(C)C)C[C@@H]1C the results were C2C12 statin 0.5 and esBAF inh -0.6.
`O=C(NOCc1ccccc1)c1ccccc1` gave C2C12 statin 12.1, TRPM1 prom inh -32.2, Wnt bcat act 32.0*, EBV LMP1 NFkB 6.1, esBAF inh -18.4 and MITF act 34.1.
CCCCCCOc1ccc(C(CC(=O)NC)C(=O)O)cc1 (configuration not stated) was read as C2C12 statin 7.3, TRPM1 prom inh -14.2, Wnt bcat act -1.5, EBV LMP1 NFkB -3.1, esBAF inh 0.3 and MITF act 12.6.
COC(=O)C1=C(C)N(c2ccc(C)cc2)/C(=C/c2cccs2)C1=O was read as C2C12 statin 4.3, TRPM1 prom inh 2.9, Wnt bcat act 0.8, EBV LMP1 NFkB 4.7 and esBAF inh -7.4.
For CCOC(=O)CC1C(=O)NCCN1Cc1cccs1 (configuration not stated) the results were C2C12 statin 1.1, TRPM1 prom inh 5.5, Wnt bcat act -5.0, EBV LMP1 NFkB 2.3, esBAF inh -1.7 and MITF act -1.8.
CCOc1ccc(S(=O)(=O)NCC(=O)N(C)Cc2cccnc2)cc1 was read as C2C12 statin 108.6*, TRPM1 prom inh -6.3, EBV LMP1 NFkB 2.5, esBAF inh -0.4 and MITF act 8.7.
`COc1ccc(NC(=O)N(C)C[C@@H]2Oc3ccc(NC(=O)NC4CCCCC4)cc3CC(=O)N([C@@H](C)CO)C[C@@H]2C)cc1` gave C2C12 statin 22.0 and esBAF inh 4.1.
Screening CCCC[C@@H](CNC)NC[C@H](Cc1ccc(O)cc1)NCCc1ccc(OCC)cc1 returned C2C12 statin -71.0, TRPM1 prom inh 96.2*, Wnt bcat act -6.7, EBV LMP1 NFkB -14.5, esBAF inh 0.1 and MITF act -95.2.
`COc1cccc(C(=O)Nc2cccc(C(C)=O)c2)c1` gave C2C12 statin -6.8, TRPM1 prom inh -49.3, Wnt bcat act 1.2, EBV LMP1 NFkB -6.2, esBAF inh 51.6* and MITF act 50.2.
O=C1c2ccccc2-n2c1nc1ccccc1c2=O was read as C2C12 statin -4.4, Wnt bcat act -0.1, EBV LMP1 NFkB 5.5 and esBAF inh 44.5*.
Screening c1ccc2c(c1)CCN(c1nc3ccccc3n3cnnc13)C2 returned C2C12 statin 24.9, Wnt bcat act 14.5, EBV LMP1 NFkB 4.5 and esBAF inh 26.7.
Cc1c(C(=O)OC(C)C(=O)N(C)Cc2ccccc2)oc2ccccc12 (configuration not stated) was read as C2C12 statin -3.9, TRPM1 prom inh -10.5, Wnt bcat act -2.2, EBV LMP1 NFkB 3.7, esBAF inh 3.4 and MITF act 11.1.
`CCC(=O)Nc1nnc(-c2ccncc2)s1` gave TRPM1 prom inh -2.4, EBV LMP1 NFkB -1.9 and MITF act 3.6.
`COc1cccc(NC(=O)c2ccc3c(c2)OCCO3)c1` gave C2C12 statin -117.6, TRPM1 prom inh 1.0, Wnt bcat act inconclusive, EBV LMP1 NFkB 18.7, esBAF inh -62.3 and MITF act 1.9.
For Cc1ccc(NC(=O)CCCN2C(=O)/C(=C/C=C/c3ccccc3)SC2=S)cc1 the results were C2C12 statin 1.7, TRPM1 prom inh -5.4, Wnt bcat act -3.3, EBV LMP1 NFkB -1.9, esBAF inh -12.2 and MITF act 7.9.
`O=C(Cn1ncc(Cl)c(Cl)c1=O)N1CCN(S(=O)(=O)c2ccc3ccccc3c2)CC1` gave C2C12 statin -26.7, TRPM1 prom inh 89.1*, Wnt bcat act -22.1, EBV LMP1 NFkB 13.6, esBAF inh -13.7 and MITF act -88.1.
